This assay concerns the target AT4G31550 (Arabidopsis thaliana, UniProt Q9SV15 228-325). Put plainly: DPI-ELISA; DPI-ELISA, streptavidin 384-well plate, 1-2 pmol biotinylated dsDNA per well, crude native E. coli extract, anti-His detection; buffer as in Brand et al. [46],; high values mean tight binding. To be noted: tags: C-terminal His (pET-DEST42); label: 5' biotin on forward strand; dsDNA, one strand shown.
Sequence of AT4G31550 (Q9SV15 228-325): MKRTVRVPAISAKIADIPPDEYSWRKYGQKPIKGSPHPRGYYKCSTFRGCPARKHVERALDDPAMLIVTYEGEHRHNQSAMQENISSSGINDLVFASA
AAAAAAGCTCGTCTCCGCCTCCTGCTAAAA yielded a binding signal of 0.785 ± 0.262 absorbance.

Take AAAAAACTGCTAATCGGTGACCCGATAAAA: the binding signal turned out to be 0.745 ± 0.00707 absorbance.

Consider AAAAAAATGATTTGCAGATCTCCGAGAAAA, for which the binding signal was determined as 0.935 ± 0.488 absorbance.

AAAAAAACTCTAGGTCAATATTATTCAAAA had a binding signal of 3.11 ± 0.636 absorbance.

For AAAAAATTAGGACCATCCCCACTAGGAAAA, the binding signal is 0.69 ± 0.0707 absorbance.

Sequence AAAAAAGGGTATACTCGCAGCCCCTAAAAA yielded a binding signal of 0.51 ± 0.0849 absorbance.

In turn, AAAAAAGGCTCCGGCCCCCAATCGCAAAAA registered a binding signal of 0.61 ± 0.0566 absorbance.

In turn, AAAAAAGCTTCGCGCCAGCGGGAAAA gave a binding signal of 0.695 ± 0.0636 absorbance.

AAAAAAAAGCTTCGGAGTCTTGAGAAAAAA displayed a binding signal of 0.685 ± 0.0354 absorbance.

On to AAAAAAGGCCACGGTAACCCCTTTTGAAAA, for which the binding signal was 0.695 ± 0.12 absorbance.

As for AAAAAATAATATCGATACTCATGCCCAAAA, the binding signal came to 0.685 ± 0.134 absorbance.

Sequence AAAAAAACTTTCTATTCTGGATAAGTAAAA showed a binding signal of 0.625 ± 0.134 absorbance.

AAAAAACCTTCCCCCTCTTCTGCCTTAAAA registered a binding signal of 0.665 ± 0.0354 absorbance.

Turning to AAAAAAGGGGTCCTTTTCCAATGTCTAAAA, the binding signal was determined as 0.605 ± 0.0495 absorbance.

On to AAAAAAAGTTACCAGTACGCGTCGGGAAAA, for which the binding signal is 0.64 ± 0.141 absorbance.

The sequence AAAAAATCTAGGGGTACCTATTTGGCAAAA showed a binding signal of 0.675 ± 0.12 absorbance.

In turn, AAAAAAACTTCTGTCCCTGTTCCCGTAAAA had a binding signal of 0.55 ± 0.127 absorbance.

As to AAAAAATGTTGTTGCTGTTGGTCCTAAAAA, the binding signal stood at 0.695 ± 0.0778 absorbance.

Sequence AAAAAAGCTAGTGCTGCCACCAACGTAAAA gave a binding signal of 0.535 ± 0.12 absorbance.

The sequence AAAAAACCTTACCTCATCCCTATCCCAAAA displayed a binding signal of 0.605 ± 0.134 absorbance.

In the case of AAAAAAGGGTTTGTCGGGAATTGCCGAAAA, the binding signal came out at 0.58 ± 0.0849 absorbance.

AAAAAAGCTAGTCGATTCGGCTTAGAAAAA: the binding signal was determined as 0.68 ± 0.17 absorbance.

Sequence AAAAAATTAGACGCTACACTTACGGTAAAA yielded a binding signal of 0.665 ± 0.106 absorbance.

In turn, AAAAAATTGTGCCTCTGCCCTCGCCTAAAA registered a binding signal of 0.62 ± 0.127 absorbance.

For the sequence AAAAAAGGCGTCTGACTGTAACTCGTAAAA, the binding signal worked out at 1.43 ± 0.445 absorbance.

With AAAAAATTTGGTCTTCGTCCTCGCTTAAAA, the binding signal amounted to 0.9 ± 0.0707 absorbance.

The sequence AAAAAAGATCTAGGCCTTGGGACTCAAAAA came in with a binding signal of 0.415 ± 0.0636 absorbance.

Turning to AAAAAAATTCGCAACCCTCACGTTCGAAAA, the binding signal was 0.67 ± 0.0566 absorbance.

Sequence AAAAAAGTCCCGCGCTAAGCTTTAAAAAAA yielded a binding signal of 0.615 ± 0.106 absorbance.

With AAAAAAAACGTCTGGCGGGGTTGAGAAAAA, the binding signal was 0.65 ± 0.113 absorbance.

In turn, AAAAAAGTTTCTGCTTTCCCTTTCGTAAAA showed a binding signal of 0.665 ± 0.205 absorbance.

With AAAAAATCATCTCTATGTTATTGTTGAAAA, the binding signal amounted to 0.58 ± 0.113 absorbance.

Regarding AAAAAATGGGGCTCTGGCCCACCGTAAAAA, the binding signal came out at 0.525 ± 0.0778 absorbance.

AAAAAACACGCCATTGACACTGGTAAAAAA showed a binding signal of 1.67 ± 0.219 absorbance.

As for AAAAAACCTACGATGGTTCTGATCTTAAAA, the binding signal was 0.655 ± 0.12 absorbance.

AAAAAACGTGCGCGTGCATGTCATCGAAAA returned a binding signal of 0.665 ± 0.0919 absorbance.

The sequence AAAAAATCCTATCTTGGCTTTGGCCTAAAA came in with a binding signal of 0.65 ± 0.156 absorbance.

In turn, AAAAAAGTGCGTTCACGCTTGTATCTAAAA returned a binding signal of 0.69 ± 0.17 absorbance.

The values above are taken from article PMC3795721, “Screening for Protein-DNA Interactions by Automatable DNA-Protein Interaction ELISA”.
